For 36 compounds, viability index results are on record in the supplement of paper PMC4723716.

± gives the uncertainty stated by the source. In all, about 9,900 compounds were measured (“viability index relative to DMSO control”: median about 1, lowest 2% from about 0.85 on). For the sample, the lowest values were picked, then their nearest neighbours and some compounds at random.

The test relates to Plasmodium falciparum NF54 stage V gametocytes. As to the kind of experiment: viability index relative to DMSO control (fraction); higher = less gametocyte killing. The conditions noted are these: 2.5 µM, incubation time: 72 h. The gist of the method: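 Gametocytes (P. falciparum NF54, stage V) were treated with compound at 2.5 µM for 72 hr at 37°C in low oxygen, in serum-free medium at 0.75% gametocytemia and 1.25% hematocrit. Counts of 20–70 µm2 red particles, taken from one field per well after MitoTracker Red CMXRos with saponin, were divided by the plate mean of solvent-only wells. This ratio is the viability index.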

Where [1] appears, read: library set: Broad Institute DOS.
The mark [2] stands for this setting: library set: Broad Institute Blood Stage.

For `CC(C)(C)S(=O)N1Cc2cc(C(=O)NCc3ccc4c(c3)OCO4)nc(-c3cccc(-c4cccc(F)c4)c3)c2[C@@H]1CCO` (stereo partly specified), the viability index under setting [1] was determined as 1.04 ± 0.015. Compound `C[C@H]1CCCCO[C@H](CN(C)C(=O)Nc2ccc(C(F)(F)F)cc2)[C@@H](C)CN([C@@H](C)CO)C(=O)c2cc(NS(=O)(=O)c3cn(C)cn3)ccc2O1` yielded a viability index under setting [1] of 1.01 ± 0.013. The compound `C[C@H]1CN([C@@H](C)CO)S(=O)(=O)c2ccc(C#Cc3cccc(F)c3)cc2O[C@@H]1CN(C)S(=O)(=O)c1cn(C)cn1` had a viability index under setting [1] of 0.985 ± 0.049. For `COc1ccc(-c2ccc([C@H]3[C@H]4CNC[C@@H]3N4S(=O)(=O)c3cn(C)cn3)cc2)cc1`, the viability index under setting [1] was 1.0563 ± 0.00097. Under setting [1], `COc1cccc(-c2ccc3c(c2)[C@@H]2[C@@H](CCN2S(=O)(=O)c2cn(C)cn2)[C@@H](CO)N3)c1` yielded a viability index of 0.97 ± 0.14. On the same count and under the same terms, next, `CN(C)CC(=O)N1[C@H](C#N)[C@@H](c2ccc(C#CC3CCCCC3)cc2)[C@H]1CO`: 1.05 ± 0.039. Under setting [1], `Cc1ccc(S(=O)(=O)N2CC[C@@H]3[C@H]2c2cc(-c4cccc(C(=O)N(C)C)c4)ccc2N[C@@H]3CO)cc1` registered a viability index of 0.885 ± 0.055.

As for `C[C@@H]1CN([C@@H](C)CO)C(=O)c2ccccc2-c2ccccc2CO[C@H]1CN(C)C(=O)Nc1cccc(Cl)c1Cl`, the viability index under setting [1] worked out at 0.72 ± 0.16. Turning to `O=C(C[C@@H]1CC[C@@H]2[C@H](COC[C@@H](O)CN2C(=O)Nc2cccc(F)c2)O1)NCCCN1CCOCC1`, the viability index under setting [1] stood at 1.12 ± 0.081. Turning to `O=C(Nc1cc(F)ccc1F)N1CCCCN2[C@H](CO)[C@H](c3ccc(C4=CCCCC4)cc3)[C@H]2C1`, the viability index under setting [1] is 0.686 ± 0.018.

The compound `C[C@H](CO)N1C[C@H](C)[C@@H](CN(C)C(=O)Nc2ccc3c(c2)OCO3)Oc2c(NC(=O)c3nc4ccccc4s3)cccc2C1=O` had a viability index under setting [1] of 1.01 ± 0.041. In the case of `CO[C@@H]1CN(C)C(=O)c2cc(NC(=O)Nc3cccc(Cl)c3)ccc2OC[C@@H](C)N(C(=O)Nc2c(C)noc2C)C[C@H]1C`, the viability index under setting [1] came out at 1.052 ± 0.0092. Turning to `COc1ccc2c3c([C@@H](CO)N(C)C[C@]33CCN(CC3)C(=O)CN3CCOCC3)n(C)c2c1`, the viability index under setting [1] amounted to 0.9699 ± 0.0061. Under setting [1], `Cc1ccccc1-c1ccc([C@@H]2[C@@H]3CN(S(=O)(=O)Cc4ccccc4)C[C@H]2N3)cc1` yielded a viability index of 0.854 ± 0.034. Regarding `C[C@H](CO)N1C[C@H](C)[C@H](CN(C)CC2CC2)Oc2ccc(NC(=O)CCC(F)(F)F)cc2CC1=O`, the viability index under setting [1] was 0.953 ± 0.022. As for `COc1ccc(CNC(=O)C[C@H]2CC[C@H](NC(=O)CN(C)C)[C@@H](CO)O2)cc1`, the viability index under setting [1] was determined as 1.1 ± 0.008.

As for `Cc1noc(C)c1NC(=O)Nc1cccc2c1O[C@H](CN(C)Cc1ccc(C(=O)Nc3ccccc3N)cc1)[C@@H](C)CN([C@H](C)CO)C2=O`, the viability index under setting [1] amounted to 0.961 ± 0.023. Still for that read-out and setting: to `COCC#Cc1ccc([C@@H]2[C@@H](CO)N3C(=O)CN(C(=O)Nc4ccccc4F)C[C@@H]23)cc1` belongs 1.02 ± 0.025; to `NCC[C@H]1CC[C@@H](NC(=O)Cc2ccncc2)[C@H](CO)O1`, 1.091 ± 0.0072; to `C[C@H]1CCCCO[C@H](CN(C)S(=O)(=O)c2ccc(F)cc2)[C@@H](C)CN([C@@H](C)CO)C(=O)c2cc(N(C)C)ccc2O1`, 1.09 ± 0.17. `N#C[C@@H]1[C@@H](c2ccccc2-c2ccccc2)[C@H](CO)N1C(=O)Cc1ccncc1`: under setting [1], the viability index amounted to 1.1 ± 0.2. Regarding `O=C(C[C@@H]1C=C[C@@H](NC(=O)C2CCC2)[C@@H](CO)O1)NC1CCCCC1`, the viability index under setting [1] was determined as 1.16 ± 0.096. Turning to `C[C@H]1CN([C@@H](C)CO)S(=O)(=O)c2ccc(C#Cc3cccc(F)c3)cc2O[C@H]1CN(C)S(=O)(=O)c1cn(C)cn1`, the viability index under setting [1] was 1.04 ± 0.054. In turn, `CCCC(=O)N1CC[C@@]2(CC1)CN([C@@H](CO)c1[nH]c3cc(OC)ccc3c21)S(=O)(=O)c1ccc(C)cc1` showed a viability index under setting [2] of 0.655 ± 0.046.

In the case of `C[C@H](CO)N1C[C@H](C)[C@H](CN(C)C(=O)c2ccccc2)Oc2ncc(C#Cc3ccccc3)cc2C1=O`, under setting [1], the viability index was found to be 0.829 ± 0.086. For `COc1ccc(-c2ccc3c(c2)[C@H]2[C@H](CCN2C(=O)c2cccc(F)c2)[C@@H](CO)N3)cc1`, the viability index under setting [1] came out at 0.942 ± 0.075.

Under setting [1], `CC[C@H]1C/C=C/C[C@@H](C)Oc2ccccc2C(=O)N(C)[C@H](C)C(=O)N1.CC[C@H]1C/C=C\C[C@@H](C)Oc2ccccc2C(=O)N(C)[C@H](C)C(=O)N1` registered a viability index of 1.04 ± 0.086. `COCc1cn(CC[C@H]2CC[C@@H](NC(=O)Nc3c(C)noc3C)[C@H](CO)O2)nn1` showed a viability index under setting [1] of 1.03 ± 0.051. Regarding `Cc1ccc(S(=O)(=O)Nc2cccc3c2O[C@H](CN(C)C(=O)Nc2ccc(C(F)(F)F)cc2)[C@@H](C)CN([C@H](C)CO)C3=O)cc1`, under setting [1], the viability index was found to be 1.02 ± 0.029. Turning to `C[C@H](CO)N1C[C@H](C)[C@@H](CN(C)C(=O)c2ccccc2)Oc2ncc(C#Cc3ccccc3)cc2C1=O`, the viability index under setting [1] was determined as 0.963 ± 0.029. For `O=C(C1CCOCC1)N1C[C@@H]2[C@H](c3ccccc31)[C@@H](CO)N2C(=O)Cc1ccccn1`, under setting [1], the viability index is 1.06 ± 0.053. The compound `C[C@@H]1CN([C@@H](C)CO)C(=O)c2cc(NC(=O)Nc3ccccc3)ccc2O[C@@H](C)CCCCO[C@H]1CN(C)C(=O)Nc1ccccc1` showed a viability index under setting [1] of 1.11 ± 0.13. Still for that read-out and setting: to `N#Cc1cccc(-c2ccc([C@H]3[C@@H]4CN(C(=O)c5ccc6c(c5)OCO6)C[C@H]3N4)cc2)c1` belongs 1.09 ± 0.072.

Under setting [2], `O=C(c1ccccc1F)N1CC(=O)N2[C@H](CO)[C@H](c3ccc(-c4cccnc4)cc3)[C@H]2C1` gave a viability index of 0.742 ± 0.068.

`CN1C(=O)c2cc(NC(=O)c3ccc(F)c(F)c3)ccc2OC[C@@H]2O[C@H](CC(=O)N3CCCCC3)CC[C@H]21` returned a viability index under setting [1] of 0.986 ± 0.14. In the case of `CC(C)(C)[S@@](=O)N1Cc2cc(C(=O)NCCc3ccncc3)nc(-c3cccc(-c4ccccc4)c3)c2[C@H]1CCO`, the viability index under setting [2] is 0.763 ± 0.047.
